Sm TGR block: inhibitors of Schistosoma mansoni thioredoxin glutathione reductase. Q962Y6. hit rate 3% among 360,000. Potency, µM (doses to about 114 µM), for the others: at the top dose activity change, negative = inhibition, usual class: inhibitors. purified TGR, DTNB reduction, TNB absorbance 405 nm; also: potency is read from the fitted curve at half-maximal effect; nearly all actives have a fitted effect of over 60% in size
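Kinetic colorimetric format: TGR-catalysed, NADPH-driven DTNB reduction monitored via TNB absorbance. Enzyme dispensed at 20 nM; compound exposure 15 min at room temperature before reaction start.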
Giardia FBPA inh: inhibitors of Giardia lamblia fructose-1,6-bisphosphate aldolase. A8B2U2. hit rate 0.71% among 290,000. purified Giardia FBPA. Potency, µM (titrated, usually from 59.6 µM), inactives show top-dose activity, negative = inhibition, usual class: inhibitors; also: potency is read from the fitted curve at half-maximal effect; nearly all actives have a fitted effect of over 55% in size
Target sequence (A8B2U2 whole entry, looked up): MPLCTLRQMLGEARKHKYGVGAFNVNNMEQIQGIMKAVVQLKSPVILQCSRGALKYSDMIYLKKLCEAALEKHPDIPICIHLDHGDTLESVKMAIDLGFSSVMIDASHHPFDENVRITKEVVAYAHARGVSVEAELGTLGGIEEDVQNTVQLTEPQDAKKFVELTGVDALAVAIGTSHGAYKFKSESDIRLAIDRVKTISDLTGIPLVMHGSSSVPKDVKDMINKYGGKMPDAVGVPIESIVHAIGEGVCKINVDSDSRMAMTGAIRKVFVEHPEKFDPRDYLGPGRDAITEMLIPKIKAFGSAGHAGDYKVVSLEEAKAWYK
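Giardia FBPA (40 nM reagent) was preincubated 10 min at RT with compound (up to 57.5 uM final), then substrate plus GAPDH/TPI/NAD/arsenate coupling system with diaphorase/resazurin was added; resorufin fluorescence (525/598 nm) was read after 20 min.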
Pf growth 48h: inhibits P. falciparum growth in the first generation, 48 h; P. falciparum luciferase growth in erythrocytes, 48 h; Potency, µM (highest dose often 28.7 µM), for the others: at the highest dose activity change, negative = inhibition, usual class: inhibitors; hit rate 5.9% among 310,000; AID 504832; also: potency is read from the fitted curve at half-maximal effect
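Luciferase-expressing P. falciparum in infected erythrocytes (2% hematocrit, 0.1% parasitemia final) in RPMI 1640/0.5% Albumax were exposed to compound for 48 hours at 37 C, 5% CO2; growth read as luminescence.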
HCMV antiviral: human cytomegalovirus inhibition. HFF cells, HCMV-luciferase reporter, 72 h; active compounds read low. activity change, negative = inhibition, % at 57.5 µM. hit rate 4.5% among 410,000; in the data active = activity change below about -60%; inconclusive = no clear call, values can overlap the other calls; inactive = above about -39%
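Inhibition of viral replication was scored as loss of reporter luminescence in HFFs infected with HCMV-luciferase (MOI 1 PFU/cell) for 72 h; compounds tested at 2 doses, normalized to buffer and Salinomycin controls.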
Pf growth 96h: P. falciparum growth inhibition at 96 hours | P. falciparum luciferase reporter growth, 96 h | Potency, µM (doses to about 28.7 µM), without a hit: top-dose activity change, negative = inhibition, actives largely listed as inhibitors | hit rate 6.9% among 320,000 | AID 504834; also: potency is read from the fitted curve at half-maximal effect
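Luminescence readout: decreased luciferase signal marks inhibited growth of reporter-expressing P. falciparum in infected red cells (2% hematocrit, 0.05% parasitemia final), exposed to compound two generations (96 h, 37 C, 5% CO2).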
* = called active by the depositor; ? = inconclusive; · = not tested or not shown; + = active, no number; ! = not confirmed by another sample; [ ] = dose if it differs, or a comment. Sampled rows, rich in hits. Any-hit rate of the full collection: about 14%. Unless noted, calls follow the shape of the dose curve; as a rule, active = well fitted curve in the direction sought with a large enough effect; inconclusive = small, poorly fitted or top-dose-only effect, or another doubt; inactive = no such curve, though single readings can be large; an effect the other way counts as inactive or inconclusive. % is scaled to controls: 0 for no effect and ±100 for the full control effect.

SMILES	Sm TGR block	Giardia FBPA inh	Pf growth 48h	HCMV antiviral	Pf growth 96h
Cc1ccccc1Cn1c(CN2CCN(C(=O)c3ccco3)CC2)nc2c1c(=O)n(C)c(=O)n2C	-17%	0%	?	17	?
Cc1sc(N/N=C/c2cccnc2)nc1-c1ccccc1	?	-8%	9.3µM*	-65*	?
CO/N=C(/C(=O)N[C@H]1C(=O)N2C(C(=O)O)=C(COC(C)=O)CSC12)c1csc(N)n1 (stereo partly drawn)	·	-25%	·	·	·
COc1ccc(NS(=O)(=O)c2cc(N)ccc2N2CCCCC2)cc1	-12%	·	?	-34	?
Cc1ccc(N(CC(=O)NC(C)C)C(=O)CCC(=O)Nc2ccccn2)cc1	-7%	1%	21%	-27	3.7µM*
O=[N+]([O-])c1ccc(COc2ccccc2CO)cc1	·	·	·	63	·
COC(=O)c1ccc(CSc2nc3ccccc3c(=O)n2-c2ccc(OC)c(OC)c2)o1	-12%	-3%	8.3µM*	23	·
CCc1nc2ccc(C(=O)N3CCN(C(=O)c4ccco4)CC3)cn2c1N(C)Cc1nccn1C	·	·	·	12	·
Cc1c(C(=O)N(C)CC(=O)Nc2cccc(F)c2)oc2c(Cl)cccc12	1%	·	2.6µM*	-18	1.5µM*
O=c1c(-c2ccco2)[n+]([O-])c2ccccc2n1OCc1c(F)cccc1F	16µM*	-7%	47%	35	97%
COc1ccc(C(=O)NC(=S)Nc2nnn(C)n2)cc1	-26%	1.8µM*	5%	-26	31%
CNc1nc(-c2ccccc2C(F)(F)F)nc2ccccc12	·	-6%	·	·	·
COc1cc2c(cc1OC)C(c1ccccc1)CN(C)CC2 (stereo not drawn)	·	0%	?	·	15µM*
OCc1cnc[nH]1	1%	-6%	?	-11	9.3µM*
CC(C)CN1CCC2(CC1)CCN(S(=O)(=O)c1ccccc1)CC2	·	7%	·	·	·
Cc1cccc(NC(=S)N=Nc2c(O)n(CN3CCOCC3)c3ccccc23)c1C	8%	4%	4.7µM*	-77*	1%
CCCN1C2=NS(=O)(=O)CCN2c2ccccc21	1%	11%	20%	-101*	·
COc1cccc(NC(=O)CN2C(=O)C(c3ccc(C)cc3)=NC23CCCCCC3)c1	5%	-11%	?	?	?
O=C(Nc1ccc(F)cc1)Nc1ccc2snnc2c1	-8%	·	·	-75*	·
O=S(=O)(Nc1cccnc1)c1ccc(C2CCCCC2)cc1	-7%	23%	·	-66*	29%
CCc1nn(CC(=O)NC(C)c2ccccc2)c(=O)c2cc3sccc3n12 (stereo not drawn)	8%	·	·	-9	·
CCOc1ccc(NC(=O)C(c2ccccn2)N(C(=O)CCl)c2ccc(OC)cc2)cc1 (stereo not drawn)	45µM*	7.1µM*	-79%	12	?
CCOC(=O)C1=CCN(S(=O)(=O)c2ccc(Cl)cc2)C1c1cccc(F)c1 (stereo not drawn)	·	·	·	-27	·
O=C(Nc1cccc(F)c1)/C(=C\c1cccnc1)NC(=O)c1ccco1	4%	-4%	-6%	-20	-1%
Fc1cccc(Oc2ccc3c(-c4ccccc4F)noc3n2)c1	·	·	·	-25	·
SMILES	Sm TGR block	Giardia FBPA inh	Pf growth 48h	HCMV antiviral	Pf growth 96h
Fc1ccccc1N1CCN(C2CCCN(Cc3cccc(C(F)(F)F)c3)C2)CC1 (stereo not drawn)	-29%	13%	13%	-18	?
CCOC(=O)c1c(C)[nH]c(C)c1C(=O)CSc1nc2ccccc2c(=O)n1-c1ccc(Cl)cc1	2%	-7%	?	?	9.3µM*
CCCOc1cc(N)ccc1C(=O)OCCN(CC)CC	-7%	-3%[21.7 µM]	15%	-21	0.72µM*!
CCc1nnc(SCC(=O)Nc2ccccc2)n1CC1CCCO1 (stereo not drawn)	2%	·	11%	?	17%
COc1cc(OC)c(NC2c3ccccc3C(=O)N2c2cc(C)ccn2)cc1Cl (stereo not drawn)	5%	-9%	-12%	27	12µM*
O=C(Cc1cccc(NC(=O)C2CCCN(C(=O)C3CC3)C2)c1)Nc1cccc(C(=O)N2CCCCC2)c1 (stereo not drawn)	·	·	·	2	·

Assay outcomes: PubChem, National Center for Advancing Translational Sciences (NCATS)
